Screens from PubChem BioAssay.
A selection: hits, their analogues and other compounds. The true share with any hit is near 3.4%.
MITF TRPM1 HTS – increases MITF-driven TRPM1 promoter luciferase signal; SK-MEL-5 TRPM1-promoter luciferase, 24 h; % of positive control, neutral wells = 0; activation, % at 12.5 µM; 300,000 compounds, 0.75% hits; AID 588334;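 active = mean activation of at least 80% with every replicate also reaching 80%; inconclusive = mean reaches 80% but some replicate falls short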;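 also: 0% = neutral control wells and 100% = parthenolide positive control wells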
Wnt act – Wnt/beta-catenin pathway activation; Wnt/beta-catenin reporter cell assay, activator, plate reader; 300,000 compounds, 1.2% hits; activation, % at 9.35 µM; in the data active = activation above about 30%, passing the limit was not always enough; inconclusive = no clear call, values can overlap the other calls;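 also: 0% = neutral control wells and 100% = positive control wells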
esBAF inh – SWI/SNF esBAF complex inhibition. reporter increase, % at 12.5 µM. AID 602393. mouse ES cells, Bmi1-luciferase knock-in reporter, 24 h; 100% = twice the neutral-well signal. 350,000 compounds, 2% hits; in the data active = activation above about 40%; inconclusive = no clear call, values can overlap the other calls;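 also: 0% = median of the plate's neutral control wells and 100% = double that signal; a rise in the Bmi1 reporter signal indicates esBAF inhibition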
miR122 inh – inhibitors of miR-122 in Huh7 cells | activation (reporter increase), % at 12.5 µM | AID 602342 | 340,000 compounds, 0.3% hits | Huh7 miR-122 Renilla luciferase sensor, 48 h; neutral wells = 0, positive control = 100;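 active = mean replicate activation score at least 90 and every replicate individually at or above 90; inconclusive = only one of the two criteria met; inactive = neither criterion met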;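 also: higher luciferase means less miR-122 activity so hits act as miR-122 inhibitors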
Env fusion inh – HIV envelope-mediated fusion inhibition; inhibition, % at 12.3 µM; 360,000 compounds, 1.1% hits; AID 651610; HeLa-JRFL Env/CEM21 cell fusion, luciferase;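 active = mean replicate inhibition score of at least 50 and every replicate individually at or above 50; inconclusive = only one of the two criteria met; inactive = mean below 50 and not all replicates reaching 50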;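 also: 0% = plate neutral controls and 100% = maraviroc near 300 nM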
Numbers without * were called inactive; u = inconclusive; x = no result shown; ! = not active in a repeat; [ ] = another dose, or the depositor's remark.

SMILES	MITF TRPM1 HTS	Wnt act	esBAF inh	miR122 inh	Env fusion inh
Cc1ccc(N/N=C2/CCCNC2=O)cc1	x	1.0	-0.2	-1.4	x
N#Cc1ccsc1NC(=O)c1ccc2ncsc2c1	x	17.8	71.4*	21.3	-12.6
CC(=O)c1ccc2noc(-c3ccccc3)c2c1	18.7	6.6	0.1	-1.0	21.9
CC(=O)N(C)C[C@@H]1Oc2cc(C#CC(C)C)ccc2S(=O)(=O)N([C@@H](C)CO)C[C@H]1C	x	x	-2.8	67.2[16.7 µM]	-6.7[16.7 µM]
COCC(=O)N(C)C[C@H]1Oc2ncc(C3=CCCC3)cc2C(=O)N([C@H](C)CO)C[C@H]1C	x	x	4.5	x	-5.0[16.7 µM]
COC(=O)[C@]12C[C@H](CC(=O)NCc3cccc4ccccc34)C(=O)N(Cc3ccc4c(c3)OCO4)C1=C[C@H](C(C)(C)C)O[C@@H]2C	x	-20.4	x	x	56.0*
O=C(NNC(=O)c1csc(-c2cccnc2)n1)c1ccccc1	12.8	2.3	16.8	x	0.4
CCOc1cc(C2Nc3ccccc3C(=O)N2c2ccccc2)ccc1O (centres undefined)	33.2	9.8	45.3*	1.7	x
CC(C)C[C@H]1COCn2nncc2CC[C@H](Cc2ccccc2)C(=O)N1	x	x	x	x	1.9[16.7 µM]
C(=N\Nc1ccc2ccccc2n1)/c1ccc2c(c1)OCCO2	-88.2	-5.1	-77.3	15.2	u
C[C@H](CO)N1C[C@H](C)[C@H](CN(C)Cc2ccc(C(=O)Nc3ccccc3N)cc2)Oc2ccc(NS(=O)(=O)c3ccc(Cl)cc3)cc2C1=O	x	x	-22.6	48.1[16.7 µM]	x
Cc1ccc(C(=O)O/N=C/c2c(N3CCOCC3)n(C)c3ccccc23)cc1	x	-1.6	-5.3	-6.8	u
COc1ccc(CNC(=O)COc2ccc(C)nc2[N+](=O)[O-])cc1	18.8	-0.3	x	x	13.3
O=C(C[C@H]1CC[C@H](NC(=O)c2cccnc2)[C@@H](CO)O1)NCc1ccc(Cl)c(Cl)c1	x	x	-3.3	1.7[16.7 µM]	-4.7[16.7 µM]
CCCNC(=O)[C@@H]1[C@@H](CO)[C@@H]2Cn3c(cccc3=O)[C@H]1N2C(=O)NCCC	x	x	-5.2	0.5[16.7 µM]	x
C[C@@H]1CN([C@@H](C)CO)S(=O)(=O)c2ccc(Br)cc2O[C@@H]1CN(C)Cc1ccncc1	x	x	3.6	21.8[16.7 µM]	-4.1[16.7 µM]
C[C@@H]1CN([C@H](C)CO)C(=O)Cc2cc(NC(=O)CCC(F)(F)F)ccc2O[C@H]1CN(C)Cc1ccc(C(=O)O)cc1	x	x	1.4	0.5[16.7 µM]	x
O=C1[C@H]2[C@@H](c3ccc(F)cc3)N3C(=O)N(c4cccc(F)c4)C(=O)[C@@]3(Cc3ccccc3)[C@H]2C(=O)N1C1CCCCC1	-0.8	-1.9	4.1	-2.6	95.0*
Cc1ccc(C)c(S(=O)(=O)Nc2cc3c4c(c2)CC(=O)N4CCC3)c1	1.8	-3.9	x	163.4*	-26.9
C[C@H](CO)N1C[C@H](C)[C@H](CN(C)C(=O)Nc2ccccc2)Oc2c(cccc2N(C)C)C1=O	x	x	-7.0	26.5[16.7 µM]	x
CCOc1ccc(/C=N/O)cc1	14.4	6.5	8.1	-17.2	-13.7
Cc1ccc(S(=O)(=O)Nc2ccc3c(c2)CC(=O)N([C@@H](C)CO)C[C@H](C)[C@@H](CN(C)Cc2ccc4c(c2)OCO4)O3)cc1	x	x	6.7	-7.8[16.7 µM]	x
O=C(Nc1ccc2c(c1)[C@H]1C[C@H](CC(=O)N3CCc4ccccc4C3)O[C@H](CO)[C@H]1O2)NC1CCCC1	x	x	24.6	-3.8[16.7 µM]	7.5[16.7 µM]
Cc1ccc2[nH]c(=O)c(-c3nc4ccccn4c3NCc3ccco3)cc2c1	13.8	54.6*	29.2	-9.7	-158.3
C[C@@H]1CN([C@H](C)CO)C(=O)c2cc(NC(=O)Nc3ccccc3)ccc2O[C@H]1CN(C)S(=O)(=O)c1ccccc1	x	x	-0.2	-2.1[16.7 µM]	22.1[16.7 µM]
SMILES	MITF TRPM1 HTS	Wnt act	esBAF inh	miR122 inh	Env fusion inh
C[C@H]1CN([C@@H](C)CO)C(=O)c2cccc(NC(=O)C3CC3)c2O[C@@H]1CN(C)Cc1ccc(C(F)(F)F)cc1	x	x	-3.4	113.0*[16.7 µM]	-4.9[16.7 µM]
O=C(Nc1ccc(F)cc1)/C(Cl)=C/c1ccccc1	83.6*	17.9	48.4*	-6.8	-40.7
CC(C)C[C@@]12C(=O)N(c3cccc(Br)c3)C(=O)N1[C@H](c1ccc(F)cc1)[C@@H]1C(=O)N(C3CCCCC3)C(=O)[C@@H]12	-7.5	-5.7	14.3	x	103.8*
CC(C)(C)C1CCc2c(C(=O)N/N=C/c3cccs3)csc2C1 (centres undefined)	124.4*	18.7	35.4	4.2	x
CCc1ccc(NS(=O)(=O)c2cc(OC)ccc2OC)cc1	-9.0	-2.5	-9.4	140.2*	x
N#Cc1cc2c(nc1SCC(=O)O)CCCC2	2.2	x	x	-2.7	-21.8
COc1cc(-c2ccc3sc(-c4ccsc4)c(C#CCO)c3c2)cc(OC)c1OC	1.0	-3.6	-8.9	3.6	38.6
C[C@H]1CN([C@@H](C)CO)C(=O)Cc2cc(NC(=O)Cc3cn(C)c4ccccc34)ccc2O[C@H]1CN(C)S(C)(=O)=O	x	x	-0.6	-4.6[16.7 µM]	x
O=C(Nc1cccc(Cl)c1)c1ccc2ncsc2c1	46.5	17.0	48.5*	0.7	-21.1
Cc1ccc(S(=O)(=O)NCc2ccncc2)c(C)c1C	-18.9	-1.9	-83.1	32.4	55.1*
c1ccc(-c2cnnc(-c3ccccn3)n2)cc1	u	u	27.7	-11.5	-30.7
O=C(/C=C/c1ccco1)Nc1cccc(C(=O)Nc2ccccc2C(=O)O)c1	2.9	3.7	-4.1	-1.5	88.1*
COC(=O)Cn1ncc2c(C)n(Cc3ccccc3)c(C)c2c1=O	37.8	11.1	52.2*	4.9	-5.6
O=C(/C=C/c1ccccc1)Nc1cccc(C(=O)N2CCCC2)c1	-3.5	11.8	21.3	-4.3	-2.1
CS(=O)(=O)N(Cc1ccc(Cl)cc1)c1ccc(C(=O)NCCSc2ccccn2)cc1	-7.8	-5.3	-2.6	1.3	84.7*
COc1ccccc1C(=O)Cc1ccccc1	18.2	-3.5	23.5	-12.0	-32.9
Cc1cc(/C=C(\C#N)C(=O)Nc2ccc(F)cc2)c(C)n1-c1ccc(N2CCOCC2)c([N+](=O)[O-])c1	-24.0	-13.3	-6.7	-6.3	85.5*
CC(C)NC(=O)Nc1ccc2c(c1)C(=O)N([C@@H](C)CO)C[C@@H](C)[C@@H](CN(C)Cc1ccc(C(F)(F)F)cc1)O2	x	x	-4.5	2.0[16.7 µM]	x
C[C@H](CO)N1C[C@H](C)[C@@H](CN(C)CC2CC2)Oc2ccc(NS(C)(=O)=O)cc2CC1=O	x	x	3.7	-4.6[16.7 µM]	57.6*[16.7 µM]
CC(C)c1cn(CC[C@@H]2CC[C@@H](NC(=O)C3CC3)[C@@H](CO)O2)nn1	x	x	-6.9	x	7.0[16.7 µM]
COc1ccc2c(c1)oc1c(SCc3nc4ccccc4[nH]3)nc(C)nc12	49.0	13.2	68.2*	0.0	-47.8
CC(C)Cc1ccc(/C=C/C(=O)NC2CC2)cc1	79.6	53.6*	49.2*	-2.0	x
CCOc1nc(-c2ccc(Cl)cc2Cl)ccc1C#N	x	x	-0.1	46.5	47.3
CCOC(=O)c1ccc(N=Nc2c(C)[nH]n(-c3ccccc3)c2=O)cc1	x	-1.9	-1.0	-3.2	-7.4
S=C(c1ccc(-c2ccc(Br)cc2)o1)N1CCOCC1	x	52.6*	x	6.7	-105.1
O=C(c1cc(-c2ccc(Br)cc2)on1)N1CCOCC1	27.9	15.9	-8.6	0.2	-47.2
